Source: PubChem
D1 ag = human D1 receptor agonism; P21728; HEK293 T-REx D1 cells, calcium flux, agonist mode; activation, % at 2 µM; actives 1% (n = 360,000); further: 0% is about no effect
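Inducible HEK293 T-REx D1 cells, force-coupled to calcium signalling, were plated at 4000 cells/well with tetracycline and held overnight at 30 C. After no-wash calcium dye loading, compound-evoked calcium rise over 180 s flagged agonists.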
TRHR agonist = TRH receptor (human) agonism; P34981; TRHR cells, calcium flux fluo-8, FDSS agonist mode; activation, % at 2 µM; actives 0.18% (n = 360,000); further: 0% is about no effect
Target sequence (P34981 whole entry, looked up): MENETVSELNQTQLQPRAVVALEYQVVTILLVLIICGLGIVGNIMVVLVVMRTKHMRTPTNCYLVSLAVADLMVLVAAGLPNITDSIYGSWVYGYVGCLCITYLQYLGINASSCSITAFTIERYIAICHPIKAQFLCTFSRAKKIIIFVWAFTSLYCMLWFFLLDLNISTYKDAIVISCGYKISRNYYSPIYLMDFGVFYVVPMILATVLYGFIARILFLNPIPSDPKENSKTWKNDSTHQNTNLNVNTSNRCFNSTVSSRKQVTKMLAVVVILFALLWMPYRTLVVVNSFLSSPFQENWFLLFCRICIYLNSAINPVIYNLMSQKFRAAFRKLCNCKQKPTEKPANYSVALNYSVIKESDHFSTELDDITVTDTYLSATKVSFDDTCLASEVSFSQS
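Read-out: compound-evoked intracellular calcium rise in TRHR cells, fluo-8 dye, kinetic FDSS fluorescence at 1 s/cycle following a 10-cycle baseline. Cells cultured overnight before dye loading (30 min–1.5 h, RT).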
TRHR enhancer = TRH receptor (human) allosteric enhancement; enhancement, % at 2 µM; P34981; actives 0.66% (n = 360,000); TRHR cells, fluo-8 calcium fluorescence, EC20 TRH enhancement; in the data active means enhancement above about 30%; further: 0% is about no effect
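Enhancer read-out: after compound pinning and an initial kinetic agonist-mode read, an EC20 of TRH (10 nM final) was injected and fluo-8 calcium signal (Ex 480/Em 530) followed at 1 s/cycle for 100 cycles in TRHR-expressing cells.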
D1 potentiator = potentiators of human D1 dopamine receptor. P21728. HEK293 TREx D1 cells, calcium flux, dopamine EC20 potentiation. potentiation, % at 10 µM. actives 0.036% (n = 360,000). AID 504651; in the data active means potentiation above about 30%; further: 0% is about no effect
D1 antag = blocks dopamine activation of the human D1 receptor | HEK293 TREx D1 cells, calcium flux, dopamine EC80; stronger effect = lower value | activity change, negative = inhibition, % at 10 µM | actives 3.2% (n = 360,000); in the data active means activity change below about -30%; further: on the % scale 0 is the no-effect control and ±100 the full control effect
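Tetracycline-induced HEK293 Trex D1 cells, force-coupled to calcium, dye-loaded; compounds added and read 180 s, then EC80 dopamine added and calcium flux tracked kinetically another 180 s.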
Starred values were filed as active, the others as inactive; · = no result given; ! = not active in a repeat. Shown are actives, neighbours in structure and some others; about 4.7% of the full set was active somewhere. Unless noted, no stated cut-off is given here; in the data, active means activation above about 30%; inactive means the rest.

SMILES | D1 ag | TRHR agonist | TRHR enhancer | D1 potentiator | D1 antag
O=C(Cn1c(C(=O)NCC2CCCO2)cc2sccc21)c1ccccc1 (configuration not stated) | 1 | -1 | -4 | -5 | -50*
NC(=O)CN1C(=O)NC(c2ccccc2)(c2ccccc2)C1=O | 2 | 1 | 1 | -4 | -6
COc1ccc(C(=O)NCc2ccccc2CN2CCCC2)cc1S(=O)(=O)N1CCOCC1 | 1 | 0 | 4 | -19 | -57*
C/C(=N/Nc1ccc([N+](=O)[O-])cc1)c1ccc(C)cc1C | 5 | 2 | -5 | 1 | -18
O=C(NCc1nnc(SCC(=O)N2CCC(Cc3ccccc3)CC2)o1)c1ccccc1F | 33* | 0 | 0 | -1 | -10
Cc1ccc2c(=O)cc(C(=O)Nc3ccc(S(=O)(=O)N(C)c4ccccc4)cc3)oc2c1C | -1 | -1 | 9 | -3 | -5
CCCCN(C)CC(O)Cn1cc(/C=C/C(=O)c2ccc(OCC)cc2)c2ccccc21 (configuration not stated) | 41* | 1 | -2 | -3 | -56*!
COc1ccc(C(=O)NCc2nnc(SCC(=O)N3CCc4ccccc43)n2Cc2ccccc2)cc1 | 3 | 0 | 10 | -2 | -30*
COc1ccc(C(=O)C2CCN(CC(=O)Nc3ccc(OC)cc3OC)CC2)cc1 | 0 | 0 | 1 | -2 | -17
CCn1c2ccccc2c2cc(CN3CCN(Cc4ccc(Cl)cc4)CC3)ccc21 | 5 | -1 | -3 | 6 | 13
Cc1noc(C)c1COC(=O)c1ccccc1Sc1ccccc1C#N | 14 | 1 | -14 | -10 | -38*
O=C1C2CC=CCC2C(=O)N1c1ccc(N2CCN(c3ccccn3)CC2)c([N+](=O)[O-])c1 (configuration not stated) | 14 | 2 | 7 | -4 | -36*
O=C(Nc1ccc2c(c1)OCO2)c1ccc2c(c1)OCO2 | 0 | -1 | 2 | -2 | 5
Cc1cc(C)cc(OCC(=O)NCC2(N(C)C)CCCCC2)c1 | 5 | 1 | -2 | 2 | -4
N#CCc1c(C#N)c(N)nc(N2CCN(C=O)CC2)c1C#N | 0 | 1 | 0 | -2 | 8
Cc1cccc(N2CCN(C(=O)c3cnn(-c4ccccc4Cl)c3C3CCN(C(=O)OC(C)(C)C)CC3)CC2C)c1 (configuration not stated) | 0 | 0 | 7 | 2 | 0
COc1cc2c(cc1OC)CN(CC(=O)NC(=O)NCc1ccccc1)CC2 | 3 | 0 | -1 | 4 | -16
Cc1ccccc1N/C=C/C(=C(C#N)C#N)N(C)C | 1 | 1 | -5 | -4 | -17
Cn1ccc(C(=O)Nc2ccc(Br)cc2Br)n1 | 1 | 0 | -2 | -16 | -43*
CCc1cnc2c(c1SCc1cc(OC)cc(OC)c1)c(=O)n(C)c(=O)n2C | 4 | 0 | -1 | 2 | ·
COc1ccc2cc3cc(C(=O)NCCN4CCN(c5ccccc5F)CC4)oc3nc2c1 | 0 | -1 | -5 | -7 | -19
CN(c1nnc(NC(=O)Nc2ccc(Br)cc2)s1)C1CCCCC1 | 3 | 0 | 1 | -1 | 5
CN(CC(=O)Nc1ccc(Cl)c(C(F)(F)F)c1)C(=O)c1cccs1 | 12 | 0 | 1 | -10 | -51*
N#Cc1c(C(F)(F)F)cc(-c2ccccc2)nc1SCc1nc(N)nc(N2CCOCC2)n1 | 70* | 23 | -4 | -3 | -17
Cc1ccc(CNC(=O)CNC(=S)N(Cc2ccccc2)Cc2ccccc2F)cc1 | 6 | 1 | 4 | -14 | -30*
SMILES | D1 ag | TRHR agonist | TRHR enhancer | D1 potentiator | D1 antag
Cc1c(CCO)c(=O)[nH]n1C(=O)c1ccc(F)cc1 | 1 | 0 | 2 | -9 | -31*
c1ccc(N2CCN(c3cnccn3)CC2)nc1 | -1 | 1 | 1 | 4 | -41*
CC(C)c1ccc(NC(=O)CCCN2C(=S)NC(C)(C)CC2C)cc1 (configuration not stated) | 7 | 0 | 7 | -12 | -33*
CCOC(=O)c1sc2nc(CSc3ccccc3)nc(N3CCC(C(N)=O)CC3)c2c1C | 19 | 0 | 9 | -3 | 12
Cn1c(=O)c(Oc2ccc(Cl)cc2)c(O)c2ccccc21 | 2 | 0 | 9 | 3 | 5
CCS(=O)(=O)N1CC(=O)N(c2cccc(Cl)c2)C(C)(C(=O)NC2CCCCCC2)C1 (configuration not stated) | 0 | -1 | 1 | 0 | 6
CCCC(=O)NCC(c1ccc2c(c1)OCO2)N1CCOCC1 (configuration not stated) | 2 | 0 | -2 | -2 | -10
CC1CCc2c(sc(NC(=O)CN3CCN(C(=O)c4ccco4)CC3)c2C#N)C1 (configuration not stated) | 6 | 0 | -1 | -4 | -31*
O=C(CCCCCCN1C(=O)c2ccccc2C1=O)N1CCC(c2ccccc2)C1 (configuration not stated) | 23 | 0 | 4 | -11 | -44*
CCC1CCCCN1S(=O)(=O)c1ccc(NC(=O)c2ccncc2)cc1 (configuration not stated) | 18 | 0 | -2 | -5 | -34*
Cc1ccc(-n2c(SCc3nc(-c4ccccc4C)no3)nnc2-c2ccncc2)cc1C | 13 | -1 | 1 | -1 | -34*
CC1CCN(C(=O)c2ccc(S(=O)(=O)N3CCOCC3)cc2)CC1 | 1 | 1 | -6 | -1 | 24
Cc1ccc(NC(=O)Nc2ccc3snnc3c2)cc1C | 30 | 1 | 8 | -3 | -29
CC(C)C[C@H](N)c1nnc(S(=O)(=O)Cc2ccc(F)cc2)o1 | 10 | 0 | -3 | -16 | -70*
Cc1ccc(-n2c(CCC(=O)O)ccc2-c2cccs2)cc1 | 4 | 0 | 6 | -3 | 9
Cc1ccc(C)n1-c1ccc(C(=O)NCc2ccncc2)cc1 | 5 | 2 | 31* | -5 | 8
Clc1ccc(CCNC(c2nnc(-c3ccccc3)o2)c2ccccc2Cl)cc1 (configuration not stated) | 69* | -1 | 5 | 7 | -10
CC(=O)NC(NC(=S)Nc1ccc(N=Nc2ccccc2)cc1)C(Cl)(Cl)Cl (configuration not stated) | 17 | 0 | -2 | -10 | -44*
N#C/C(=C\c1ccc(OCC(N)=O)cc1)C(=O)NC1CC1 | -1 | 1 | -1 | -17 | -36*
Cc1cc(=O)c(C(=O)O)cn1Nc1ccc(Cl)cc1 | 3 | 1 | 0 | 2 | -3
COc1ccc(C(CNC(=O)c2cccc(S(=O)(=O)Nc3ccccc3OC)c2)N2CCCC2)cc1 (configuration not stated) | 7 | 0 | 16 | -2 | -4
COc1ccc(-c2cc(C(=O)N3CCN(c4ccccc4F)CC3)c3ccccc3n2)c(OC)c1 | 4 | 1 | -20 | -7 | -19
COc1cc(NC(=O)Cn2c(=O)cc(C)c3c(C)nn(-c4ccc(C)cc4)c32)cc(OC)c1 | 3 | 0 | 2 | -5 | -2
